Rows were chosen to be rich in hits. Some 17% of all compounds tested hit in one or more screens of this group.
DT40 TDP1 CPT – growth inhibition of DT40 Tdp1-/-;hTDP1 cells with camptothecin (screen for TDP1 inhibitors); actives 12% (n = 420,000); chicken DT40 Tdp1-/-;hTDP1 cells + 20 nM CPT, ATP luminescence, 48 h; Potency, µM (series often up to 46.2 µM), for inactives: at the top dose activity change, negative = growth inhibition, usual class: inhibitors; AID 686979; further: on the % scale 0 is the no-effect control and ±100 the full control effect; nearly all actives have a fitted effect of over 55% in size
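Cell growth measured by CellTiter-Glo luminescence after a minimum 48 h, 37 C compound exposure with 20 nM CPT in Tdp1-knockout DT40 cells stably expressing hTDP1, seeded 400/well; qHTS titration format.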
TDP1 cell noCPT – qHTS for Inhibitors of human tyrosyl-DNA phosphodiesterase 1 (TDP1): qHTS in cells in absence of CPT; DT40 Tdp1-/- hTDP1 cells, no CPT, ATP luminescence, 48 h; Potency, µM (highest dose often 46.2 µM), inactives show at the top dose activity change, negative = growth inhibition, actives largely listed as inhibitors; actives 15% (n = 420,000); AID 686978, 2013; further: on the % scale 0 is the no-effect control and ±100 the full control effect; nearly all actives have a fitted effect of over 55% in size
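Compound effects on proliferation are scored in DT40 Tdp1-/-;hTDP1 cells in the absence of CPT. ATP levels (CellTiter-Glo luminescence) are recorded after a ≥48 hr, 37 °C incubation.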
ClpP mod – qHTS Assay for Activators of ClpP | AID 651965, 2013 | Potency, µM (doses to about 57.5 µM), for inactives: at the top dose activity change, negative = active | actives 1.9% (n = 340,000) | purified B. subtilis ClpP, FRET peptide cleavage, 20 min; active means well fitted falling curve with a large enough effect; inconclusive means small, poorly fitted or top-dose-only effect; inactive means no such curve, though single readings can be large or run the other way; further: the source files actives as falling curves though it sought activators and does not explain the sign; nearly all actives have a fitted effect of over 65% in size
Target sequence (P80244 whole entry, looked up): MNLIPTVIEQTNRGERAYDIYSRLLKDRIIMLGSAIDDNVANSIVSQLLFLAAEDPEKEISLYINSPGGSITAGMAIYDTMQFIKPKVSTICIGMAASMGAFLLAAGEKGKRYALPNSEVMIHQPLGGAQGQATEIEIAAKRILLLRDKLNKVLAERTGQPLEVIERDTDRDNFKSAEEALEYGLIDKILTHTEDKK
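FRET quenching reversal measured ClpP activation: 10 microg/mL B. subtilis ClpP at pH 8 with the FRET-FV decapeptide, read at 430 nm after 320 nm excitation. The 20-min minus 0-min signal was scaled between DMSO/no-enzyme wells and ADEP (5.8 microM final).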
TDP1 block – blocks human tyrosyl-DNA phosphodiesterase 1 | Q9NUW8 | recombinant TDP1, AlphaScreen DNA substrate cleavage | Potency, µM (doses to about 130 µM), for inactives: top-dose activity change, negative = inhibition, actives largely listed as inhibitors | actives 0.28% (n = 350,000); further: on the % scale 0 is the no-effect control and ±100 the full control effect; nearly all actives have a fitted effect of over 40% in size
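AlphaScreen read-out: signal falls as enzyme removes the 3' tyrosine-FITC from a 5'-biotinylated DNA oligo (15 nM, 5 min, RT). Enzyme was E. coli-made recombinant Tdp1 at 1 nM, exposed to compound for 15 min beforehand; beads 10 ug/ml, 10 min.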
Starred values were filed as active, the others as inactive; [ ] = dose if it differs, or a comment. Unless noted, the call rests on the fitted dose curve; in most records, active means well fitted curve in the direction sought with a large enough effect; inconclusive means small, poorly fitted or top-dose-only effect, or another doubt; inactive means no such curve, though single readings can be large; an effect the other way counts as inactive or inconclusive. Potency means the concentration at half of the fitted maximal effect.

For COc1cc(C)ccc1OCc1cc(C(=O)N(C)CCCN2CCOCC2)no1 the results were DT40 TDP1 CPT 2.0%, TDP1 cell noCPT 2.8%, ClpP mod -3.4% and TDP1 block 1.1%.
Screening CC(C)CNC(=S)N1CCC(c2nc(-c3ccc(F)cc3)no2)CC1 returned DT40 TDP1 CPT 20.6µM*, TDP1 cell noCPT 20.6µM*, ClpP mod -0.4% and TDP1 block 4.9%.
COC(=O)[C@@]12C[C@@H](CC(=O)NCc3ccccc3)C(=O)N(Cc3cccc4ccccc34)C1=CCC(C)(C)C2 was read as DT40 TDP1 CPT inconclusive, TDP1 cell noCPT 18.4µM* and ClpP mod -1.8%.
`O=C(N/N=C/c1ccc2c(c1)OCO2)c1cc(-c2ccccc2Cl)nc2ccccc12` gave DT40 TDP1 CPT 2.4%, TDP1 cell noCPT -7.3%, ClpP mod 1.0% and TDP1 block 7.1%.
Screening CC(c1ccccc1)C1CC(=O)N(CC(=O)O)C1=O (stereo not given) returned DT40 TDP1 CPT 2.8%, TDP1 cell noCPT 0.6%, ClpP mod -2.6% and TDP1 block 1.0%.
CC(=O)c1ccc(Nc2nc(C(N)CC(C)C)cs2)cc1 (stereo not given) was read as DT40 TDP1 CPT inconclusive, TDP1 cell noCPT 16.4µM* and ClpP mod -7.3%.
For CCOC(=O)Nc1ccc2c(COC(=O)c3ccccc3O)cc(=O)oc2c1 the results were DT40 TDP1 CPT -7.0%, TDP1 cell noCPT inconclusive and TDP1 block -6.5%.
For COc1cc(OC)c(N(C)S(=O)(=O)c2cccc(C(=O)OCC(=O)N3CCOCC3)c2)cc1Cl the results were DT40 TDP1 CPT inconclusive, TDP1 cell noCPT inconclusive, ClpP mod 0.7% and TDP1 block 0.9%.
For Cc1sc2ccccc2[n+]1CCC[n+]1c(C)sc2ccccc21 the results were DT40 TDP1 CPT 2µM*, TDP1 cell noCPT 1.78µM* and ClpP mod -3.1%.
Screening O=C(NCC(c1cccnc1)N1CCOCC1)c1cccc(Cl)c1 (stereo not given) returned DT40 TDP1 CPT -16.0%, TDP1 cell noCPT -0.5%, ClpP mod -0.5% and TDP1 block -9.8%.
For N[C@@H](COC(c1cccc(F)c1)c1ccccc1OCc1ccccc1)C(=O)O (stereo not given in full) the results were TDP1 block 10.8%.
For O=C1C(Cc2ccccc2)Nc2ncnc(N3CCN(c4ccccc4)CC3)c2N1Cc1ccc(Cl)cc1 (stereo not given) the results were DT40 TDP1 CPT inconclusive, TDP1 cell noCPT 18.4µM* and ClpP mod -13.1%.
Screening Cn1nc(C(=O)OCC(=O)Nc2cccc(S(=O)(=O)N3CCCC3)c2)c2ccccc2c1=O returned DT40 TDP1 CPT -28.4%, TDP1 cell noCPT -26.7%, ClpP mod -3.1% and TDP1 block 0.6%.
Screening O=C(Nc1scc(-c2ccccc2)c1C(=O)O)c1ccccc1F returned DT40 TDP1 CPT -18.2% and TDP1 cell noCPT -4.6%.
For NC(=O)CC1Nc2cccc3cccc(c23)NC1=O (stereo not given) the results were DT40 TDP1 CPT 16.8%, TDP1 cell noCPT 1.7%, ClpP mod -0.7% and TDP1 block 0.6%.
`O=C(CN1CCN(S(=O)(=O)c2ccc(F)cc2)CC1)Nc1cccc(C(F)(F)F)c1` gave DT40 TDP1 CPT inconclusive, TDP1 cell noCPT -21.0%, ClpP mod 28.2µM* and TDP1 block 5.9%.
For O=C(NCC(c1ccco1)N1CCN(c2ccc(F)cc2)CC1)C(=O)NC1CC1 (stereo not given) the results were DT40 TDP1 CPT -27.0%, TDP1 cell noCPT inconclusive and ClpP mod -3.3%.
Screening CN(Cc1ccccn1)C(=O)C1CCC(=O)N(CCc2ccc(Cl)cc2)C1 (stereo not given) returned DT40 TDP1 CPT 3.7%, TDP1 cell noCPT 10.8%, ClpP mod -0.3% and TDP1 block 5.2%.
C=CS(=O)(=O)c1c2cc(OC)ccc2nc2ccc(OC)cc12 was read as DT40 TDP1 CPT 2.31µM*, TDP1 cell noCPT 2.59µM* and ClpP mod -2.6%.
CCc1c(-c2n[nH]c(=S)n2Cc2ccccc2)csc1C was read as DT40 TDP1 CPT 5.8µM*, TDP1 cell noCPT 4.61µM*, ClpP mod inconclusive and TDP1 block 0.0%.

Assay outcomes deposited in PubChem BioAssay by National Center for Advancing Translational Sciences (NCATS).
